Results reported in PubChem BioAssay (NCATS).
Several values for one entry are separate records, joined by “and”; a condition that tells them apart may be missing. Equal entries are not always repeated. Results filed as inconclusive are left out. Some compounds were tested as several samples or in several runs, with calls that do not always agree. Activity calls are given as the source filed them. Calls follow the shape of the dose curve; as a rule, active = well fitted curve in the direction sought with a large enough effect; inconclusive = small, poorly fitted or top-dose-only effect, or another doubt; inactive = no such curve, though single readings can be large; an effect the other way counts as inactive or inconclusive.

What was measured:
[1] = P-glycoprotein substrates identified in KB-3-1 adenocarcinoma cell line, qHTS therapeutic library screen (AID 1346986); also: nearly all actives have a fitted effect of over 60% in size;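 also: potency is read from the fitted curve at half-maximal effect; potency is for cytotoxicity meaning loss of cell viability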
Procedure, shortened: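 Resistance attributable to P-gp was assessed by comparing AC50 in KB-8-5-11 with parental KB-3-1 and by tariquidar reversal. Cells were exposed 72 h and viability read by CellTiter-Glo.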

[2] = P-glycoprotein substrates identified in KB-8-5-11 adenocarcinoma cell line, qHTS therapeutic library screen (AID 1346987); also: nearly all actives have a fitted effect of over 65% in size; also: potency is read from the fitted curve at half-maximal effect; as to activity change, negative = cytotoxicity: series mostly up to about 44 µM; % is scaled to controls: 0 for no effect and ±100 for the full control effect
Procedure, shortened: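 Steps: plate 500 KB-8-5-11 cells/well in DMEM + 10% FCS (colchicine removed); pin compounds in dose-response; incubate 72 h, 37 degree C, 5% CO2; add CellTiter-Glo, 5 min; read luminescence.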

[3] = NS1 protein of Zika virus - qHTS assay to identify small molecule inhibitors in human HEK 293 cells (AID 1347053); also: nearly all actives have a fitted effect of over 55% in size; also: potency is read from the fitted curve at half-maximal effect
Procedure, shortened: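 HEK 293 cells, seeded 20 h at 37 C, were pretreated with compound 1 h, then infected with ZIKV MR766 (MOI = 0.5) for 24 h. NS1 was read by TR-FRET with two anti-NS1 antibodies, normalized to uninfected and infected wells.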

[4] = qHTS of pediatric cancer cell lines to identify multiple opportunities for drug repurposing: Primary screen for TC32 cells (AID 1347089); also: % is scaled to controls: 0 for no effect and ±100 for the full control effect; nearly all actives have a fitted effect of over 60% in size
Procedure, shortened: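 Luminescent CellTiter-Glo read-out of metabolically active TC32 cells after 48 h compound exposure. Primary: MIPE 11-point, 0.78 nM–46 µM; NPC 8-point, 0.59 nM–46 µM. Confirmatory: 11-point dilutions.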

[5] = qHTS of pediatric cancer cell lines to identify multiple opportunities for drug repurposing: Primary screen for SJ-GBM2 cells (AID 1347091); also: potency is read from the fitted curve at half-maximal effect;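 as to activity change, negative = cytotoxic: plate controls were DMSO neutral control for no effect and bortezomib for full effect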
Procedure, shortened: (§1)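 Eight- or eleven-point concentration series, 48 h treatment at 37 degrees C in growth media; readout CellTiter-Glo luminescence. Potency and efficacy were taken from the concentration-response curves.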

[6] = qHTS of pediatric cancer cell lines to identify multiple opportunities for drug repurposing: Primary screen for A673 cells (AID 1347092); also: nearly all actives have a fitted effect of over 45% in size; also: potency is read from the fitted curve at half-maximal effect; as to activity change, negative = cytotoxic: % is scaled to controls: 0 for no effect and ±100 for the full control effect
Procedure, shortened: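 A673 cells (500-1,000 cells/well in growth media) were pre-incubated 5 h at 37 degrees C, then exposed to compounds for 48 h. Viability was read as CellTiter-Glo luminescence; concentration-response curves came directly from the primary screen.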

[7] = qHTS of pediatric cancer cell lines to identify multiple opportunities for drug repurposing: Primary screen for BT-37 cells (AID 1347094); also: potency is read from the fitted curve at half-maximal effect;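 as to activity change, negative = cytotoxic: series mostly up to about 57 µM; plate controls were DMSO for no effect and bortezomib for full effect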
Procedure, shortened: (§2)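 Primary screen of approved and investigational compounds on cells in growth media at 37 degrees C, 5% CO2. MIPE set at 11-point and NPC set at 8-point dilutions; viability scored by ATP-based luminescence at 48 hours.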

[8] = qHTS of pediatric cancer cell lines to identify multiple opportunities for drug repurposing: Primary screen for NB-EBc1 cells (AID 1347095); also: potency is read from the fitted curve at half-maximal effect;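 as to activity change, negative = cytotoxic: plate controls were DMSO neutral control for no effect and bortezomib for full effect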
Procedure, shortened: as §2

[9] = qHTS of pediatric cancer cell lines to identify multiple opportunities for drug repurposing: Primary screen for U-2 OS cells (AID 1347096);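 also: plate controls were DMSO wells for no effect and bortezomib positive control wells for full effect; nearly all actives have a fitted effect of over 50% in size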
Procedure, shortened: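 Cells (500-1,000/well) in growth media were settled 5 h at 37 degrees C, then given compounds for 48 h. Viability was read as CellTiter-Glo luminescence. Primary runs used MIPE at 11 points (0.78 nM-46 µM) and NPC at 8 points (0.59 nM-46 µM); follow-ups used 11 points.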

[10] = qHTS of pediatric cancer cell lines to identify multiple opportunities for drug repurposing: Primary screen for Saos-2 cells (AID 1347097); also: nearly all actives have a fitted effect of over 40% in size; also: potency is read from the fitted curve at half-maximal effect; as to activity change, negative = cytotoxic: % is scaled to controls: 0 for no effect and ±100 for the full control effect
Procedure, shortened: as §2

[11] = qHTS of pediatric cancer cell lines to identify multiple opportunities for drug repurposing: Primary screen for SK-N-SH cells (AID 1347098); also: nearly all actives have a fitted effect of over 65% in size; also: potency is read from the fitted curve at half-maximal effect;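 as to activity change, negative = cytotoxic: DMSO served as neutral control and bortezomib at 2.3 µM as positive control; % is scaled to controls: 0 for no effect and ±100 for the full control effect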
Procedure, shortened: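 Cells (500-1,000/well) rested 5 h, then received compounds for 48 h; metabolically active cells were measured by CellTiter-Glo luminescence. Final concentrations spanned up to 46 µM (MIPE, 11-point) or 0.59 nM-46 µM (NPC, 8-point) in primary screens, 11-point in follow-ups.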

[12] = qHTS of pediatric cancer cell lines to identify multiple opportunities for drug repurposing: Primary screen for DAOY cells (AID 1347090); also: nearly all actives have a fitted effect of over 55% in size; also: potency is read from the fitted curve at half-maximal effect;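 as to activity change, negative = cytotoxic: series mostly up to about 46 µM; plate controls were DMSO for no effect and bortezomib for full effect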
Procedure, shortened: as §1

[13] = qHTS of pediatric cancer cell lines to identify multiple opportunities for drug repurposing: Primary screen for SK-N-MC cells (AID 1347093); also: potency is read from the fitted curve at half-maximal effect;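 as to activity change, negative = cytotoxic: series mostly up to about 46 µM; plate controls were DMSO neutral control for no effect and bortezomib for full effect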
Procedure, shortened: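 Metabolically active cells were quantified by ATP-dependent luminescence (CellTiter-Glo, 15 min at room temperature) following 48 h treatment. Cells had been plated at 500-1,000 per well and settled for 5 h beforehand.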

O=C(NCCCCN1CCOCC1)c1cc2ccccc2o1
active: Potency [11] 30.4 µM
inactive: Potency [1] | Potency [2] | Potency [3] | Potency [4] | Potency [5] | Potency [6] | Potency [7] | Potency [8] | Potency [9] | Potency [10]

Cc1ccc(S(=O)(=O)Nc2nc3ccccc3nc2Nc2ccc3nsnc3c2)cc1
active: Potency [12] 0.407 µM | Potency [5] 0.0575 µM | Potency [6] 0.0013 µM | Potency [13] 0.0512 µM | Potency [7] 0.0376 µM | Potency [10] 0.0457 µM
inactive and 20.6 µM (active): Potency [1]
inactive: Potency [3] | Potency [4]
inactive and 2.91 µM (active): Potency [2]

C[C@@]1(c2cc(-c3cncnc3)c(F)cc2F)CCSC(N)=N1
active: Potency [5] 4.69 µM | Potency [6] 0.0469 µM | Potency [13] 2.96 µM | Potency [7] 3.06 µM | Potency [8] 8.33 µM | Potency [10] 2.96 µM | Potency [11] 12.1 µM
inactive: Potency [1] | Potency [2] | Potency [3] | Potency [4] | Potency [9]

Cc1ccc(S(=O)(=O)OCC(=O)Nc2ccc(C(=O)O)c(O)c2)cc1
inactive: Potency [1] | Potency [2] | Potency [3] | Potency [4] | Potency [12] | Potency [5] | Potency [7] | Potency [8] | Potency [9] | Potency [10]
active: Potency [6] 14.8 µM | Potency [13] 9.35 µM

OC[C@H]1O[C@@H](Oc2ccc(O)cc2)[C@H](O)[C@@H](O)[C@H]1O
inactive: Potency [1] | Potency [2] | Potency [3] | Potency [4] | Potency [5] | Potency [7] | Potency [9] | Potency [10] | Potency [11]
active: Potency [13] 13.2 µM

CCN1C[C@H](C)n2c(c(O)c3c(=O)n(Cc4ccc(F)c(Cl)c4)nc(C(=O)NC)c32)C1=O
inactive: Potency [1] | Potency [2] | Potency [3] | Potency [4] | Potency [12] | Potency [5] | Potency [6] | Potency [13] | Potency [7] | Potency [8] | Potency [9] | Potency [10] | Potency [11]

Cc1cc2c(cc1C1(c3ccc(C(=O)O)cn3)CC1)C(C)(C)CCC2(C)C
inactive: Potency [1] | Potency [2] | Potency [3] | Potency [4] | Potency [12] | Potency [13] | Potency [7] | Potency [9] | Potency [10]

CCCCn1c(=O)n(Cc2ccccc2F)c(=O)c2[nH]c(Cc3ccc(NC(C)=O)cc3)nc21
active: Potency [12] 23.5 µM | Potency [13] 10.5 µM | Potency [11] 27.1 µM
inactive: Potency [1] | Potency [2] | Potency [3] | Potency [4] | Potency [5] | Potency [8] | Potency [9] | Potency [10]

CN[C@H]1[C@@H](O[C@@H]2[C@H](O[C@@H]3[C@@H](O)[C@@H](O)[C@@H](N=C(N)N)[C@@H](O)[C@@H]3N=C(N)N)O[C@H](C)[C@@]2(O)C=O)O[C@@H](CO)[C@@H](O)[C@H]1O
inactive: outcome [1] inactive [at 9.29 µM] | activity change, negative = cytotoxicity [2] 9.82% [at 9.29 µM] | Potency [3] | activity change, negative = cytotoxic [4] 6.69% [at 9.17 µM] | activity change, negative = cytotoxic [12] 1.78% [at 9.22 µM] | activity change, negative = cytotoxic [5] 13.3% [at 9.22 µM] | activity change, negative = cytotoxic [6] -1.15% [at 9.22 µM] | activity change, negative = cytotoxic [13] -4.87% [at 9.22 µM] | activity change, negative = cytotoxic [7] 3.99% [at 11.5 µM] | activity change, negative = cytotoxic [8] 7.3% [at 9.22 µM] | activity change, negative = cytotoxic [9] 13% [at 9.22 µM] | activity change, negative = cytotoxic [11] 18.9% [at 11.4 µM]

CN(C)c1ccccc1CN1CCCN(Cc2ccccc2N(C)C)C1c1ccncc1
inactive: Potency [1] | Potency [2] | Potency [4] | Potency [12]
active: Potency [3] 11.8 µM | Potency [6] 18.7 µM | Potency [8] 20.9 µM

NC(=O)c1ccc(N(C(N)=O)c2c(F)cccc2F)nc1-c1ccc(F)cc1F
inactive: Potency [1] | Potency [2] | Potency [3] | Potency [4] | Potency [5] | Potency [7] | Potency [8] | Potency [9] | Potency [10]

COc1nccc(-c2c(-c3ccc(F)cc3)ncn2C2CCNCC2)n1
inactive: Potency [1] | Potency [2] | Potency [3] | Potency [4] | Potency [12] | Potency [13] | Potency [8] | Potency [9] | Potency [11]

CC(C)CN(C[C@@H](O)[C@H](Cc1ccccc1)NC(=O)O[C@H]1CO[C@H]2OCC[C@H]21)S(=O)(=O)c1ccc(N)cc1
active: Potency [12] 14.8 µM | Potency [6] 5.9 µM | Potency [13] 2.35 µM | Potency [7] 6.11 µM | Potency [10] 20.9 µM
inactive: Potency [1] | Potency [2] | Potency [3] | Potency [4] | Potency [5] | Potency [11]

CN1C(=O)C(Cc2c[nH]c3ccccc23)NC1=S (stereo not drawn)
inactive: Potency [1] | Potency [2] | Potency [3] | Potency [4] | Potency [12] | Potency [5] | Potency [6] | Potency [13] | Potency [7] | Potency [9] | Potency [10] | Potency [11]
